About 2,000 (36%) of roughly 5,500 compounds were called active. Inconclusive results (about 18%) are left out. Cut-off read from the data, not from the text of the source: active = normalized growth mostly below about 0.91 (no sharp cut-off); inconclusive = no clear call, values can overlap the other calls; inactive = mostly above about 0.92. The list shows a part of the results.
Assay: chemical genetic growth profiling, strain panel (AID 1159580);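 note: tested at 20 µM; growth read once vehicle control cultures reached saturation at 30 °C; 1 = growth at the plate median or of vehicle wells; lower values mean less growth of the strain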
Conditions: S. cerevisiae deletion strains, growth OD

Measured: normalized growth

CN1CCCC1c1cccnc1 (stereo not given)
inactive: locus YAL013W, strain DEP1, stronger effect = lower value 0.987 | locus YAL040C, strain CLN3, stronger effect = lower value 0.984 | locus YCL061C, strain MRC1 (second series), stronger effect = lower value 0.981 | locus YDR150W, strain NUM1, stronger effect = lower value 0.981 | locus YDR363W, strain ESC2, stronger effect = lower value 1.02 | locus YER002W, strain NOP16, stronger effect = lower value 0.994 | locus YMR307W, strain GAS1, stronger effect = lower value 1.03 | locus YNL153C, strain GIM3, stronger effect = lower value 0.986 | locus YNL175C, strain NOP13, stronger effect = lower value 0.992 | locus YNL197C, strain WHI3, stronger effect = lower value 0.995 | locus YNL224C, strain SQS1, stronger effect = lower value 0.991 | locus YNL322C, strain KRE1, stronger effect = lower value 0.98 | locus YOR083W, strain WHI5 (second series), stronger effect = lower value 0.988 | locus YPL055C, strain LGE1, stronger effect = lower value 1 | locus YPL241C, strain CIN2, stronger effect = lower value 0.984
